# Experimental data from ChEMBL document CHEMBL4513216, “Probing the Open Global Health Chemical Diversity Library for Multistage-Active Starting Points for Next-Generation Antimalarials” (ACS Infect Dis, 2020).
# In all, about 68,000 compounds went through this assay and about 2,700 (4%) showed an effect of 50% or more. The full list was thinned out, with strong results kept by preference.
# System: Plasmodium berghei
# Assay: Screen against P. berghei liver stage (PbLuc), transformed with Luciferase, at 2uM
# Format: functional, HepG2
# Conditions: tested at 2 uM
row,Structure (SMILES),INHIBITION [%]
1,O=C([C@H]1C[C@H]2OCC[C@H]2N(Cc2ccccc2F)C1)N1CCCCO1,29.33
2,CCCC(=O)N(Cc1ccncc1)C(C)CC (stereo not given),52.98
3,CCN(CC)C(=O)C1CCC(=O)N(CCc2cccc(F)c2)C1 (stereo not given),17.48
4,Cc1ccc(CN(Cc2cc(C)no2)C2CC2)cc1,2.01
5,Cc1cc2c(cc1Cl)C=CC1(CCN(CC(=O)N3CCCC3)CC1)O2,-28
6,CCCC(NC(=O)c1cc(C)ccc1O)c1nnn[nH]1 (stereo not given),-7.9
7,CC(=O)N1CCN(C(=O)c2[nH]nnc2Nc2ccccc2F)CC1,-66.39
8,CCc1cnc(N2CC[C@H]3[C@@H]2CCC(=O)N3CC2CCOCC2)nc1,8.37
9,CCCN(C(=O)c1cc2c([nH]c1=O)CCCC2=O)C1CCCCC1,22
10,CCc1nc(CCNC(=O)Nc2ccc(C(=O)NC)cc2)cs1,-58.5
11,O=C(c1ccc(O)nc1)N1CCN(C(=O)c2ccc(F)c(F)c2)CC1,-18.09
12,Cc1cc(C2CCCN(Cc3cccnc3)C2)n[nH]1 (stereo not given),30.82
13,CC(C)(C)c1nc(CN2CCCC(Cn3cncn3)C2)no1 (stereo not given),-64.16
14,CNc1nc2c(c(C(=O)N3CCCC3)n1)CN(Cc1cc(C)no1)CC2,10.63
15,CN(C)C(=O)N1CCC(C(=O)N2CCOC(CC3CCCCC3)C2)CC1 (stereo not given),54.77
16,CC(C)c1nccn1CCCNC(=O)c1ccc(-c2cncnc2)nc1,27.84
17,CC(=O)c1cccc(NC(=O)Cn2cnc(-c3cccs3)cc2=O)c1,50.7
18,CC(=O)N(C)CC(=O)NCC1(c2c(F)cccc2F)CCCC1,-41.54
19,CCCS(=O)(=O)NC(C)C(=O)NCc1ccc(N2CCN(C)CC2)nc1 (stereo not given),-34.5
20,CN(C)c1ncccc1NC(=O)COCC1CC1,64.35
21,Cn1cnnc1C1CCN(C(=O)CCCOc2ccccc2)CC1,23.31
22,Cc1cc(C2CCCN2Cc2cccc(C(=O)Nc3nccs3)c2)no1 (stereo not given),2.7
23,CN(C)C(c1ccccn1)C1CCC(CNC(=O)CC2CCCC2)CC1 (stereo not given),0.64
24,CC(C)(C)c1ncc(CNCC2CCCn3ccnc32)s1 (stereo not given),52.98
25,Cn1cc(N2C(=O)CC[C@@H]3[C@H]2CCN3Cc2nccs2)cn1,-20.87
26,O=C(N1CCCC1)N1CCN(c2ccc(Cl)nn2)C(=O)C1,11.51
27,CCN1CC(COC(=O)c2ccc(N(C)C)cc2F)CC1=O (stereo not given),-3.43
28,CNC(=O)c1cccc(NC(=O)NCc2ccccc2)c1C,-7.16
29,Cc1nc(CO[C@@H]2CN(Cc3ccc(F)cc3)[C@@H]3COC[C@@H]32)cs1,-17.76
30,CC(C)(C)NC(=O)c1cccc(CN2CCS(=O)(=O)CC2)c1,12.32
